# PINK1 expr mod = modulators of PINK1 expression; PINK1 immunofluorescence, high-content cytometry, 24 h; Potency, µM (titrated, usually from 76.6 µM), for inactives: top-dose activation (PINK1 increase), usual class: activators; 0.2% of 410,000 active; AID 624263; active means well fitted activation curve with a large enough effect; inconclusive means small, poorly fitted or top-dose-only effect; cell line not stated here; further: % of control where 0% means no effect; nearly all actives have a fitted effect of over 65% in size
#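 PINK1 protein, normally rapidly degraded, was detected by immunofluorescence after 24 hour compound treatment of a stable cell line. Titration data (5 concentrations) came from laser-scanning cytometry, with CCCP-treated wells as controls.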
# KB-V1 MDR tox = KB-V1 MDR subline cytotoxicity. KB-V1 MDR cells viability, CellTiter-Glo, 72 h. 3.4% of 400,000 active. AID 1347076. Potency, µM (doses to about 46.1 µM), hits mostly cytotoxic; further: on the % scale 0 is the no-effect control and ±100 the full control effect; nearly all actives have a fitted effect of over 60% in size
#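 qHTS viability screen in drug-selected KB-V1 MDR cells: 72 h compound treatment at 37 degrees C, ATP luminescence end point.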
# KB-3-1 cytotox = kills parental KB-3-1 adenocarcinoma cells; KB-3-1 viability, CellTiter-Glo ATP luminescence, 72 h; Potency, µM (top dose mostly 46.1 µM), actives largely listed as cytotoxic; 1.4% of 400,000 active; further: on the % scale 0 is the no-effect control and ±100 the full control effect; nearly all actives have a fitted effect of over 60% in size
#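 KB-3-1 parental drug-naive adenocarcinoma cells in DMEM/10% FBS, incubated 72 h at 37 C with pin-transferred compounds across a concentration series. Viability by CellTiter-Glo luminescence; concentration-response curves fitted after normalization.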
# SW480 rereplic = inducers of DNA re-replication in SW480 colon cancer cells. SW480 DNA re-replication, Hoechst DNA content imaging, 48 h. Potency, µM (titrated, usually from 46.1 µM), for the others: at the highest dose re-replication activation, actives largely listed as activators. 1.8% of 340,000 active; further: % of control where 0% means no effect; nearly all actives have a fitted effect of over 55% in size
#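 SW480 cells exposed to compounds for 48 hr at 37 C, 5% CO2, then Hoechst-stained 40 min. Nuclear DNA content imaged by fluorescence scanning (405 nm excitation, 500-530 nm emission); re-replication scored as increased high-intensity nuclei.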
# MCF10A rereplic = inducers of DNA re-replication in MCF 10A breast cells; MCF 10A DNA re-replication, Hoechst nuclear intensity, 48 h; Potency, µM (series often up to 46.1 µM), without a hit: at the highest dose activity, positive = re-replication, actives largely listed as activators; 2.9% of 350,000 active; further: % of control where 0% means no effect; nearly all actives have a fitted effect of over 50% in size
# Numbers without * were called inactive; i = inactive; ? = inconclusive; . = not tested or not shown; ! = repeats disagree; [ ] = another dose, or the depositor's remark. Shown are actives, neighbours in structure and some others; about 6.7% of the full set was active somewhere. Unless noted, the call rests on the fitted dose curve; in most records, active means well fitted curve in the direction sought with a large enough effect; inconclusive means small, poorly fitted or top-dose-only effect, or another doubt; inactive means no such curve, though single readings can be large; an effect the other way counts as inactive or inconclusive. Potency means the concentration at half of the fitted maximal effect.
SMILES,PINK1 expr mod,KB-V1 MDR tox,KB-3-1 cytotox,SW480 rereplic,MCF10A rereplic
Cc1cccc(C2CC(c3ccccc3)=NN2c2ccc(S(N)(=O)=O)cc2)c1 (centres undefined),1%,i,i,.,.
N#CC1=C(SCC(=O)c2ccc(Cl)cc2)NC2=C(C(=O)CCC2)C1c1ccco1 (centres undefined),0%,i,?,?,11µM*
Cc1ccccc1N1C(=O)c2cccc3c(N(C)CCO)ccc(c23)C1=O,.,18µM*,i,?,-4%
COc1ccc(-n2c(=S)[nH]c3cc(C(=O)NCc4cccnc4)ccc3c2=O)cc1,1%,i,i,?,2%
Cn1c(CC(=O)NCCO)c(Sc2ccccc2)c2ccccc21,-1%,i,i,0%,-13%
CC1=NN(C(=O)c2ccc(Cn3nc(C)c(Br)c3C)cc2)C(O)(C(F)(F)F)C1 (centres undefined),4%,i,i,-8%,-3%
CN(CC(=O)Nc1cccc(F)c1)C(=O)c1ccc(COc2ccccc2)o1,-1%,21µM*,i,-2%,8%
CC(c1ccccc1C(O)c1ccccc1)N(C)C (centres undefined),.,i,i,0%,3%
Cc1ccc(CCNC(=O)c2c[nH]c3ccc(S(=O)(=O)Nc4cccc(C(F)(F)F)c4)cc3c2=O)cc1,-2%,i,13µM*,.,.
CCn1c(=O)c(=O)[nH]c2cc(C(=O)NCc3ccc(F)cc3)ccc21,4%,i,i,-4%,14%
Cc1ccc(S(=O)(=O)[N-]c2nc3ccccc3nc2-n2cc[n+](CCC(C)C)c2)cc1,.,i,i,17%,-15%
COc1ccc(C(C[N+](=O)[O-])c2c(C)cc3ccccn23)cc1 (centres undefined),3%,i,i,?,21µM*
COc1ccc(CC(=O)NC2CC(=O)N(c3ccc(C)c(C)c3)C2)cc1OC (centres undefined),0%,.,.,.,.
C#CCN(C[C@@H]1[C@@H](OC(=O)NCc2ccco2)[C@@H](OC(=O)NCc2ccco2)Cn2c(=O)ccc(=O)n21)S(=O)(=O)c1ccc(C)cc1,-1%,i,16µM*,.,.
Nc1nc(N)nc(-c2cc(F)ccc2O)n1,2%,i,i,?,?
COC(=O)C(NC(=O)c1ccccc1Cl)(Nc1ncc(S(=O)(=O)c2ccc([N+](=O)[O-])cc2)s1)C(F)(F)F (centres undefined),-2%,13µM*,?,?,?
CCCc1c(-c2ccccc2)ncn1Cc1ccccc1OC,19%,18µM*,?,.,.
CC(=O)c1cccc(N=c2scc(-c3ccc(S(=O)(=O)N4CCOCC4)cc3)n2CCO)c1,1%,5.8µM*,i,-1%,-2%
CC(C)C[C@H](NC(=O)c1nc[nH]c1C(=O)N1CCN(c2ccccc2)CC1)C(=O)OCc1ccccc1,0%,i,i,1%[9.22 µM],12µM*
CCOC(=O)c1cnc(SCc2nc(N)nc(Nc3ccc(F)cc3)n2)nc1N,1%[38.3 µM],?,?,?,3.7µM*
COc1ccc(NC(=O)CN(C)C(=O)Cc2n[nH]c(=O)c3ccccc23)cc1,1%,i,i,23µM*,14%
Cc1ccc2c(c1)-c1c(cnc3cc(-c4ccc(Cl)cc4)nn13)CO2,-1%,?,i,.,.
CCOC(=O)C1=CN(Cc2cccc(-c3ccc(F)cc3)c2)S(=O)(=O)N(C)C1C (centres undefined),3%,?,?,-12%,?
CCOC(=O)c1c(NC(=O)CSc2ncn[nH]2)sc(C(C)=O)c1C,-1%,i,i,-11%,-6%
Cc1cccc(COCC(Cc2ccccc2)N2CCN(C(=O)c3cccc(Cl)c3)CCC2=O)c1 (centres undefined),6%,i,i,?,23%
SMILES,PINK1 expr mod,KB-V1 MDR tox,KB-3-1 cytotox,SW480 rereplic,MCF10A rereplic
Cc1nc2sc(-c3ccccc3)cc2c(=O)[nH]1,1%[38.3 µM],16µM*,?,?,26µM*
O=C(NC(=S)Nc1ccccc1Br)C1CCCC1,5%,i,i,0%,3%
OC[C@@H]1[C@@H](c2ccccc2)C(c2cccc(Cl)c2)=NN1c1ccccc1,2%,?,?,?,?
CC1Cc2cc(-c3csc(NC(=O)Cc4cccs4)n3)ccc2N1S(C)(=O)=O (centres undefined),3%,2.6µM*,3.3µM*,2%,?
Cc1ccccc1OC(C)C(=O)N1CCN(c2ccccn2)CC1 (centres undefined),-1%,i,i,-6%,15%
Cc1nn(C)c(Cl)c1S(=O)(=O)N1CCC(CO)(CCc2ccccc2)CC1,1%,23µM*,?,-6%,17%
O=C(CC(SCc1ccco1)c1ccc(O)cc1)c1cccs1 (centres undefined),-1%,i,21µM*,-3%,?
Cc1ccc(S(=O)(=O)/N=C2\C=C(Nc3cccc(C(=O)O)c3)C(=O)c3ccccc32)cc1,-1%,i,23µM*,?,?
O=[N+]([O-])c1ccc(Nc2c3ccccc3nc3ccccc23)cc1,?,i,i,3%,5%
Nc1nc(Cl)nc2c1ncn2C1CC(O)C(CO)O1 (centres undefined),0%,?,8.2µM*,?,?
c1ccc(CN2CCN(c3nc(N4CCOCC4)c4ccccc4n3)CC2)cc1,2%,?,i,?,16µM*
O=C(Nc1ccn(Cc2c(F)c(F)cc(F)c2F)n1)c1ccc(COc2ccc(Cl)cc2Cl)o1,4%[38.3 µM],8.2µM*,i,3%,19%
COc1ccc(C(=O)c2ccc(Cl)cc2)c2ccccc12,9%,?,?,?,9.2µM*
COc1ccc(C(CCc2ccc(C)o2)NC(=O)Nc2ccc(OC)cc2OC)cc1 (centres undefined),0%[38.3 µM],7.3µM*,i,2%,-3%
Cc1cc(C)nc(S[C@H]2C[C@@H](C(=O)N3CCN(c4ccccc4F)CC3)N(Cc3ccccc3F)C2)n1,1%,.,.,.,.
O=C(CCCSc1nc2ccccc2[nH]1)NC(c1ccccc1)c1ccccc1,4%,i,i,-10%,9%
O=C(c1ccco1)N1CCCC(c2nc(-c3ccc(S(=O)(=O)NCc4ccccc4)cc3)no2)C1 (centres undefined),17%[38.3 µM],i,i,10%,18µM*
c1ccc(-c2nnc(-c3ccccn3)nc2NC2CCCCC2)cc1,0%,?,16µM*,?,10µM*
Nc1ncc(-c2nnnn2-c2ccc(Cl)cc2)c(-c2ccc(Cl)cc2)n1,2%,6.5µM*,5.2µM*,2.9µM*,?
CC(C)(C)OC(=O)N1CCC(c2c(C(=O)NCc3ccco3)cnn2-c2ccc(F)cc2F)CC1,1%,i,i,.,.
O=C(Nc1ccccc1Cc1ccccc1)c1ccccc1NS(=O)(=O)c1ccc(Cl)s1,11µM*,2.6µM*,?,?,9.2µM*
COc1ccc(C(=O)N(Cc2ccccc2)Cc2cc3cc4c(cc3[nH]c2=O)OCCO4)cc1,28%[38.3 µM],11µM*,8.9µM*,?,?
Cc1cc2cc(C#N)c(N3CCN(S(C)(=O)=O)CC3)nc2cc1C,-1%,18µM*,i,-2%,-53%
